Test results as given in the supplement of paper PMC12819154, “High-throughput peptide-centric local stability assay extends protein–ligand identification to membrane proteins, tissues and bacteria” (Nature Structural & Molecular Biology, 2025).

Compound: Nc1ncnc2c1ncn2[C@@H]1O[C@H](COP(=O)(O)OP(=O)(O)OP(=O)(O)O)[C@@H](O)[C@H]1O [adenosine 5'-triphosphate]
Assay: log2 fold change of tryptic peptide abundance, ligand vs vehicle (limited proteolysis) (log2 ratio); higher = more trypsin-susceptible (destabilized)
Conditions: ligand concentration: 5 mM; sample: E. coli desalted lysate; replicate design: treated before aliquoting
Method: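 HT-PELSA: desalted E. coli K-12 BW25113 lysate (with 12 mM MgCl2) incubated with 5 mM ATP (pH 7) or water for 30 min at 25 C, then a 4 min trypsin pulse at 22 C. Peptides were quantified by DIA-MS (4 replicates). Value is the peptide log2 fold change (treated/control); negative = stabilized. Scale: negative = ligand-stabilized region.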
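Further: lysate desalted by size exclusion to strip endogenous ATP, peptide intensities built from DIA-NN precursor signals, and peptides missing any value discarded before comparison.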

Target	log2 fold change
UniProt P55135 (peptide sequence: RLSDSPER, peptide start residue: 69)	-0.744
UniProt P00350 (peptide sequence: RIDKEGVFHTEWLD, peptide start residue: 455)	-0.396
UniProt P69829 (peptide sequence: EKMGSTGIGNGIAIPHGKLEEDTLR, peptide start residue: 58)	0.37
UniProt P28630 (peptide sequence: LSLLWPDGK, peptide start residue: 188)	-0.437
UniProt P08179 (peptide sequence: MHENAAWLDGQR, peptide start residue: 191)	-0.588
UniProt P40719 (peptide sequence: RFTSDAAHELR, peptide start residue: 239)	-2.75
UniProt P46859 (peptide sequence: GDFDVIESR, peptide start residue: 112)	-0.658
UniProt P37769 (peptide sequence: LMANEWAK, peptide start residue: 171)	-0.444
UniProt P37745 (peptide sequence: WVGVLLSADNK, peptide start residue: 98)	-0.542
